What all share (parameters): scale not given: direction of the effect not stated beside the values
The target of assay [1] is Protein translocase subunit SecA (Escherichia coli (strain K12)) (UniProt P10408). Kind of assay: Assay to Identify E. coli SecA ATPase Inhibitors. In kind it is functional. To be noted: 30 µM.
In assay [2] the target is T1, Ubiquitin-activating enzyme e1, putative (Leishmania donovani (strain BPK282A1)) (UniProt E9BSI1).
T1 sequence (whole entry): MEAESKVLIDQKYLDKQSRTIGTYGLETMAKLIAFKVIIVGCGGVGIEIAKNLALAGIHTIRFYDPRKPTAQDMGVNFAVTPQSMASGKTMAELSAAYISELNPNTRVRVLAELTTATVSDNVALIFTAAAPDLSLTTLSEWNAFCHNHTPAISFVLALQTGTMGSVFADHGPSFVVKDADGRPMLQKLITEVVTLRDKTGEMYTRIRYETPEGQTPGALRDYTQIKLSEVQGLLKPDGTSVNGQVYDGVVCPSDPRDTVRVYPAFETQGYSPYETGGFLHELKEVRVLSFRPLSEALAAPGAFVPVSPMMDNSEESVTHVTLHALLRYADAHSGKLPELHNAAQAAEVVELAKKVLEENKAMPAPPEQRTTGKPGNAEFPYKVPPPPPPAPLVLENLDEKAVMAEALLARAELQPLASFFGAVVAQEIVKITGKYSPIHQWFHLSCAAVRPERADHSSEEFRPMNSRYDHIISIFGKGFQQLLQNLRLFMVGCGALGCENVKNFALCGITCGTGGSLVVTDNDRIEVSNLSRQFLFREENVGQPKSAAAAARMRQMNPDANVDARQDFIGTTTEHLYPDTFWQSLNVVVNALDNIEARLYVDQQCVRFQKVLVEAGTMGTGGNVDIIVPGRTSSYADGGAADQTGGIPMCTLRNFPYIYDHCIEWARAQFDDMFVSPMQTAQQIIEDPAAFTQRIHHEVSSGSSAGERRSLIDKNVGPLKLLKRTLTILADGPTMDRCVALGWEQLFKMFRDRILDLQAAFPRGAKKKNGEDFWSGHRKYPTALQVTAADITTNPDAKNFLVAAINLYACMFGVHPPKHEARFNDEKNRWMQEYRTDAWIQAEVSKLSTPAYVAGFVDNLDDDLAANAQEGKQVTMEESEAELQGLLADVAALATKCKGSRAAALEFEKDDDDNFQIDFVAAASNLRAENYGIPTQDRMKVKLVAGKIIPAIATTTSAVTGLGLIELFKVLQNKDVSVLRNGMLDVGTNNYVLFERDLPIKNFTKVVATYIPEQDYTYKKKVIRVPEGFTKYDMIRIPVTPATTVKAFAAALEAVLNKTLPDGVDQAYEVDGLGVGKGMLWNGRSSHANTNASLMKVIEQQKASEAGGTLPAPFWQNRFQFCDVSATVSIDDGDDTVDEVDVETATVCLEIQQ
Kind of assay: Leishmania donovani Ubiquitin Activating Enzyme (LdE1). It counts as functional. Particulars: 30 µM.

The target of assay [3] is AMP-activated protein kinase, AMPK (Homo sapiens) (UniProt P54646+O43741+P54619+Q9UGJ0+Q9Y478+Q13131+Q9UGI9). Kind of assay: AMP-dependent Kinase enzyme assay. An in vitro enzyme assay that detects ADP turnover that is directly proportional to AMPK activity. This uses naive AMPK that is activated during the assay with MK-8722. In kind it is functional. To be noted: 30 µM.

Assay [4] deals with Sialic acid-binding Ig-like lectin 9 (Homo sapiens) (UniProt Q9Y336). Put plainly: Hs-Siglec9 ALPHAscreen SOP 20170721. To be noted: 10 µM. (In Alpha technology, singlet oxygen from a donor bead excites a nearby acceptor bead.)
Assay [5] relates to Trypanosoma cruzi. Put plainly: Trypanosoma cruzi phosphomannomutase and mannose-1-phosphate guanylyltransferase assay. It counts as functional. To be noted: 10 µM.
The target of assay [6] is T2, Arginase-2, mitochondrial (Homo sapiens) (UniProt P78540).
T2 sequence (whole entry): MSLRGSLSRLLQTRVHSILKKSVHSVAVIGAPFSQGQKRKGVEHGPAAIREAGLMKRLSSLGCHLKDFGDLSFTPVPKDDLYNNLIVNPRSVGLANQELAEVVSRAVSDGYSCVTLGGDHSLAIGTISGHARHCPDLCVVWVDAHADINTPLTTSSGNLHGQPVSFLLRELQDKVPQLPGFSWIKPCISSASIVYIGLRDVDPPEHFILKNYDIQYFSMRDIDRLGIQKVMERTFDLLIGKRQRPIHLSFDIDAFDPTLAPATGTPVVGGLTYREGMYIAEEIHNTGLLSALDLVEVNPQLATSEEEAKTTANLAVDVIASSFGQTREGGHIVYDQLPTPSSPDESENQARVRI
Put plainly: in vitro enzyme assay to detect the production of urea directly proportional to the activity of Arginase II. Note: in the data most compounds retested in dose-response had high values. To be noted: 33.3 µM. It counts as functional.

Assay [7] deals with T3, Proteasome subunit beta (Trypanosoma cruzi) (UniProt O96673).
T3 sequence (whole entry): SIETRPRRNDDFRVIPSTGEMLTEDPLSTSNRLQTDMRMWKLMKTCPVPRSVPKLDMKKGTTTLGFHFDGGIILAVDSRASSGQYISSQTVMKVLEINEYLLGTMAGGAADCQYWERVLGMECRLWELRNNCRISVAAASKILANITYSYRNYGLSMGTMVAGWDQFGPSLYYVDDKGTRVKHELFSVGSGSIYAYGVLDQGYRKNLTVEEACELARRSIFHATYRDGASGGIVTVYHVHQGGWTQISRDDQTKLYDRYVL
Put plainly: Trypanosoma cruzi proteasome chymotrypsin-like activity (TcProtChymo) assay. Note: in the data most compounds retested in dose-response had high values. In kind it is functional. Particulars: 9.37 µM.

The species entered for assay [8] is Homo sapiens. Put plainly: To identify inhibition of the IFN signalling (Jak-Stat) pathway via expression of an eGFP reporter gene under the control of an IFN-stimulated response element (ISRE) containing MxA promoter. In kind it is functional. Particulars: 30 µM.
Assay [9] concerns the target T4, Tyrosyl-tRNA synthetase, putative (Trypanosoma cruzi (strain CL Brener)) (UniProt Q4DSP6).
T4 sequence (whole entry): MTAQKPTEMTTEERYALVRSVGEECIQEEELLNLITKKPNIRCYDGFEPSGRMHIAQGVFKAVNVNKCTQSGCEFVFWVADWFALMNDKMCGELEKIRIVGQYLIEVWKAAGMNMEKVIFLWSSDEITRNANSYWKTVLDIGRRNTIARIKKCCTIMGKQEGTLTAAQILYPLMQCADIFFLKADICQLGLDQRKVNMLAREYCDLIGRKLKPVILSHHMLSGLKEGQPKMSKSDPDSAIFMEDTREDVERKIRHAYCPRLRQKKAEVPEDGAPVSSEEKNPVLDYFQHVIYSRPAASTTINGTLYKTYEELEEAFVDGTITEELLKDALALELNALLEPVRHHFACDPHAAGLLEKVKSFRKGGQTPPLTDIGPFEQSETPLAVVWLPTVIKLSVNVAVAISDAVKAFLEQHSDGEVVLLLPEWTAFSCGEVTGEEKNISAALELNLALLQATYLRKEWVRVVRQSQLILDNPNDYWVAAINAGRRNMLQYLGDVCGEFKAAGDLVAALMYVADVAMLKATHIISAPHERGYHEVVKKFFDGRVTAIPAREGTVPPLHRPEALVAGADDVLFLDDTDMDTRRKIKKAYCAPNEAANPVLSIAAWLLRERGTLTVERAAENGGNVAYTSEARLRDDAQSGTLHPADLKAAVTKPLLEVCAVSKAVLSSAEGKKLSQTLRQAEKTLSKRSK
Kind of assay: Trypanosoma cruzi tyrosyl tRNA synthetase (TcYRS) _High Tyrosine SOP. Note: in the data most compounds retested in dose-response had high values. It counts as functional. Particulars: 30 µM.

In assay [10] the target is T4, Tyrosyl-tRNA synthetase, putative (Trypanosoma cruzi (strain CL Brener)). Kind of assay: Trypanosoma cruzi tyrosyl tRNA synthetase (TcYRS) SOP. In kind it is functional. Particulars: 30 µM.
For assay [11], the target named is Chromo domain-containing protein 1 (Saccharomyces cerevisiae (strain ATCC 204508 / S288c) (Baker's yeast)) (UniProt P32657). Kind of assay: ScCHD-1 Enzyme Inhibition Assay. Note: in the data most compounds retested in dose-response had high values. It counts as functional. To be noted: 30 µM.

For some of these results: Measured potencies and affinities stand elsewhere.

Chain of Sialic acid-binding Ig-like lectin 9 (Homo sapiens) (Q9Y336 whole entry): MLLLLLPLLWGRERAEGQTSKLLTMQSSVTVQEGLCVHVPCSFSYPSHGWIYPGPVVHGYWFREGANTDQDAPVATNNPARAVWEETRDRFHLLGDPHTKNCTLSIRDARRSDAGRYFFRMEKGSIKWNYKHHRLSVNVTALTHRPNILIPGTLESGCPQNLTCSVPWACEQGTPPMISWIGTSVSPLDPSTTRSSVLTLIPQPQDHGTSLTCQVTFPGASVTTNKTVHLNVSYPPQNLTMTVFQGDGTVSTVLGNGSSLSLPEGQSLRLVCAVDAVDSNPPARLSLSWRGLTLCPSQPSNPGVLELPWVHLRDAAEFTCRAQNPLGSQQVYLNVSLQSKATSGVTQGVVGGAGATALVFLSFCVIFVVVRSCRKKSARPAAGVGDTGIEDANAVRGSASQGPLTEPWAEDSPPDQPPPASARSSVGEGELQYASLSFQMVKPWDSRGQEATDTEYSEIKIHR
Chain of Protein translocase subunit SecA (Escherichia coli (strain K12)) (P10408 whole entry): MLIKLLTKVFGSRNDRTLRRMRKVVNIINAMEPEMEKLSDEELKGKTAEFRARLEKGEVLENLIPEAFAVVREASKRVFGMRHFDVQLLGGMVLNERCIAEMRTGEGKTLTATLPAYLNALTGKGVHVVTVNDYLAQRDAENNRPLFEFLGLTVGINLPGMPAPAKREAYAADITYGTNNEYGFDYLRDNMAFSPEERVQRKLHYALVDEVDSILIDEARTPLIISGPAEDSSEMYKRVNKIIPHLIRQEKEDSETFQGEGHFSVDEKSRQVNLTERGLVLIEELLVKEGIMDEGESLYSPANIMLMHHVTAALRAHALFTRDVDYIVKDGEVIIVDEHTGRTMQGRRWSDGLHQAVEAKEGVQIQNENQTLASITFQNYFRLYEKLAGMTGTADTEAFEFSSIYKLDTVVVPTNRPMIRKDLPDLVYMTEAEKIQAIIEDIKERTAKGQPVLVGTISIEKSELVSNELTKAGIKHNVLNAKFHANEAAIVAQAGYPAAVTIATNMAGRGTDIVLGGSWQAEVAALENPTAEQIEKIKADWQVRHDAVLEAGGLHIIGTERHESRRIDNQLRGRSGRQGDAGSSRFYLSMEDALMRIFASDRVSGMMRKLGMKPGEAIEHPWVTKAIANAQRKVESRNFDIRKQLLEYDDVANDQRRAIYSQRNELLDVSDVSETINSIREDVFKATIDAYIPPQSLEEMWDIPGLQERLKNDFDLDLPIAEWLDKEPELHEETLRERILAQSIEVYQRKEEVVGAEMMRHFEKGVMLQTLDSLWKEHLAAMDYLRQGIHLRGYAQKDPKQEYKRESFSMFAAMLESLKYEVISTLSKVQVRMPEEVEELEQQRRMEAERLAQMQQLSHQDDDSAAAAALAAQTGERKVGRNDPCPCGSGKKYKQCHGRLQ
Chain of Chromo domain-containing protein 1 (Saccharomyces cerevisiae (strain ATCC 204508 / S288c) (Baker's yeast)) (P32657 whole entry, the tested form may be a part): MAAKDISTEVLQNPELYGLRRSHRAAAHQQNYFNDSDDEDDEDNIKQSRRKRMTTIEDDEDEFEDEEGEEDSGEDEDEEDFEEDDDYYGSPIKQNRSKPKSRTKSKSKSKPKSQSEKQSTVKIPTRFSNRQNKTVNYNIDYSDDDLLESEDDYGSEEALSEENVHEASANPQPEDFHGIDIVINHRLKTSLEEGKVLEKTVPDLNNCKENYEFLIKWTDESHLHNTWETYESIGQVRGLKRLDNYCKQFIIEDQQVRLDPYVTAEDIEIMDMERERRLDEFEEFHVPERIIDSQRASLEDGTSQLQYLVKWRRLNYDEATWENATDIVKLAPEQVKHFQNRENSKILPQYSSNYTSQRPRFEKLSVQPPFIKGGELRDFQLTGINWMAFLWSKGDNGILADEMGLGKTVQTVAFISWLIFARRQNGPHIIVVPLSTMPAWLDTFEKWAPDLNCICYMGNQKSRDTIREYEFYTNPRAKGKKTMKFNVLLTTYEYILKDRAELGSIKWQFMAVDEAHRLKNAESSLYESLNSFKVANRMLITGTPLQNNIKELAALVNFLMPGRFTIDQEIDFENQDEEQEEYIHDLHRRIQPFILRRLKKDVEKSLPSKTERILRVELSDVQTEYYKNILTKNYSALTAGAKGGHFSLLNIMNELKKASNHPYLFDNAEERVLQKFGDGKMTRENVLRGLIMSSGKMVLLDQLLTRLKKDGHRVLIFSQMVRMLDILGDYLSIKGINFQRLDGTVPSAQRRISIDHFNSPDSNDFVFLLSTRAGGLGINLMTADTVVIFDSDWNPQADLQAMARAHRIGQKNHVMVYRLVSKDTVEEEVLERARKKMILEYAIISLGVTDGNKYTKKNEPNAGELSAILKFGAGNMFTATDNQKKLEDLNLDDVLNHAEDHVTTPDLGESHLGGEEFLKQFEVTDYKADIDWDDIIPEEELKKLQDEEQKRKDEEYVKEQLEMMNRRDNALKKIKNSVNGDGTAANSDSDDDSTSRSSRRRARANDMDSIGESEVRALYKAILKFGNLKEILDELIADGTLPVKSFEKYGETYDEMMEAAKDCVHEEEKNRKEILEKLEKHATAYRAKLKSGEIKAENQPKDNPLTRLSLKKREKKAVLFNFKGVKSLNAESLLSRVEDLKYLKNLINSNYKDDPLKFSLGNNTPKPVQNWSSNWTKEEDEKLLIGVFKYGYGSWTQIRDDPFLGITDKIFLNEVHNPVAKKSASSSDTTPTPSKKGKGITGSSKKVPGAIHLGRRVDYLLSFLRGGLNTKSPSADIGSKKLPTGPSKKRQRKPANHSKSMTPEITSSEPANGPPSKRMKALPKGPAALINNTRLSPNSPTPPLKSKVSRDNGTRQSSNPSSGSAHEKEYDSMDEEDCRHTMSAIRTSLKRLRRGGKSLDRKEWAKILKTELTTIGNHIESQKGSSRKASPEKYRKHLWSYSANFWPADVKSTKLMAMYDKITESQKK

Take `Cc1cc(C)c2nc(CN3CC[C@@H](O)C3)cc(O)c2c1`: the Percent Effect in [1] was -2.1%; in assay [2] it was 0%; in assay [3] it was 0.932%; in [4] it was 1.78%; in assay [5], -1.16%; in [6], -3.81%. Also, the Percent Effect is 11.9% in assay [7]; -16.8% in assay [8]; 13.2% in assay [9]; 19.5% in [10]; -5.98% in assay [11].

Regarding `CCOc1cc(C)nc(N2CCN(Cc3nccn3C)CC2)n1`, the Percent Effect is 0.029% in [1]; 4.17% in [2]; -6.46% in assay [3]; 13.8% in [4]; 0.875% in assay [5]; 12.4% in [6]. Moreover, the Percent Effect in [7] was 11.2%; in [8], 4.49%; in assay [9] it was 5.26%; in [10] it was 7.69%; in assay [11] it was -4.66%.

With `O=C(NCCC1=CCCCC1)NCc1nnc2n1CCC2`, the Percent Effect in assay [1] was -2.33%; in assay [2], 15.8%; in assay [3], 1.86%; in assay [4] it was -11.8%; in assay [5], -5.88%; in [6], 7.91%. The Percent Effect is 6.18% in [7]; 7.88% in assay [8]; 7.39% in assay [9]; 16.1% in assay [10]; -8.65% in [11].

Take `CSc1ccccc1CN1CCn2nc(CNC(C)=O)cc2C1`: the Percent Effect in assay [1] was 0.00499%; in assay [2] it was 11%; in assay [3], 1.85%; in assay [4] it was 8.13%; in assay [5], 2.35%; in [6], 18.2%. For the same compound, the Percent Effect in [7] is 18.6%; in assay [8] it was 15.7%; in assay [9] it was 6.45%; in assay [10], 20%; in assay [11], -3.35%.

As to `CC(CN1CCCC1)C(=O)N1CCC(c2nccn2CC2CC2)CC1` (stereo unspecified), the Percent Effect in [1] is -4.31%; in assay [2], 13.5%; in assay [3], -3.47%; in assay [4], 27.7%; in [5], 10.2%; in [6], 2.86%. Moreover, the Percent Effect is 16.2% in assay [7]; 5.41% in [8]; 7.94% in assay [9]; 21.9% in assay [10]; -11.2% in assay [11].

Take `O=C(Cn1cc(I)cn1)N1CCc2ccccc2C1`: the Percent Effect in assay [1] was 0.654%; in [2], -12%; in [3] it was 6.11%; in assay [4], 2.56%; in assay [5], -2.55%; in assay [6], -10%. For the same compound, the Percent Effect in [7] is 6.1%; in assay [8] it was 2.17%; in assay [9] it was 2.12%; in [10], -2.56%; in assay [11] it was -2.67%.

Turning to `O=C1N(c2ccc(F)cc2)Cc2nc(=O)n(Cc3cccc(Cl)c3)n21`, the Percent Effect in [1] is 0.397%; in assay [2], -4%; in assay [3], 8.75%; in assay [4], 4.81%; in assay [5], -5.11%; in [6], -3.35%. The Percent Effect in assay [7] was 5.36%; in [8], -6.59%; in assay [9], -5.29%; in [10], -2.56%; in assay [11] it was -4.31%.

Take `Cc1ccc(CN2CCOC3(CCCN(C(=O)c4ccco4)C3)C2)s1` (stereo unspecified): the Percent Effect in assay [1] was -0.789%; in assay [2], 15.6%; in assay [3], -0.0266%; in assay [4] it was 8.56%; in [5], 5.41%; in assay [6], -19.3%. The Percent Effect in assay [7] was 17.6%; in assay [8] it was -8.94%; in assay [9] it was 6.45%; in [10], 13.6%; in assay [11] it was -2.11%.

`O=C(c1cccnc1)N1CCc2ncnc(C3CCOC3)c2CC1` (stereo unspecified): the Percent Effect was 0.619% in [1]; 10.7% in [2]; 5.98% in [3]; -10.8% in assay [4]; -5.71% in assay [5]; 3.5% in assay [6]. Besides, the Percent Effect in assay [7] worked out at 10.8%; in assay [8], 2.86%; in [9], 4.25%; in assay [10], 11.5%; in assay [11], 3.31%.

For `CCC(C)(C)NC(=O)CN(C)C(c1cccc(F)c1)c1ccccn1` (stereo unspecified), the Percent Effect was 0.66% in assay [1]; 2.6% in assay [2]; 9.59% in [3]; 15.1% in assay [4]; -3.56% in assay [5]; 3.56% in assay [6]. Besides, the Percent Effect was 0.845% in assay [7]; 36.6% in [8]; 5.83% in [9]; 7.32% in [10]; -2.33% in assay [11].

On to `CN1CCN(C2CCN(CCOc3ccc(F)cc3)CC2)C1=O`, for which the Percent Effect in assay [1] is -8.87%; in assay [2] it was 2.6%; in assay [3] it was 0.436%; in [4] it was -4%; in [5], -3.18%; in assay [6] it was -0.356%. Besides, the Percent Effect in assay [7] is 4.05%; in assay [8] it was 37.8%; in [9], 0%; in [10], 0%; in [11], -7.75%.

The values above are taken from ChEMBL document CHEMBL3988442, “University of Dundee, Small-Polar-MMV Screening Library” (2021).
